Results filed as inconclusive are left out. Activity calls are given as the source filed them. Unless noted, the call rests on the fitted dose curve; in most records, active means well fitted curve in the direction sought with a large enough effect in the repeat runs; inconclusive means weak or mixed curves; inactive means no such curve, though single readings can be large; an effect the other way counts as inactive or inconclusive.
How the values were obtained:
[1] = qHTS assay to test for compound auto fluorescence at 535 nm (green) in HEK293 cells (AID 720680)
[2] = qHTS assay to test for compound auto fluorescence at 460 nm (blue) in HEK293 cell free culture (AID 720681)
Summary of the method: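 Blue fluorescence (Ex 405/Em 460 nm, triamterene-equivalent) was read immediately after pin transfer of compound or DMSO into medium (DMEM, 10% FBS) without cells.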

[3] = qHTS assay to test for compound auto fluorescence at 535 nm (green) in HEK293 cell free culture (AID 720682)
Summary of the method: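 Cell-free medium (DMEM, 10% FBS) receives compound or DMSO by pintool. Plate read directly at Ex 485/Em 535 nm. Signal converted to fluorescein equivalency.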

[4] = qHTS assay to test for compound auto fluorescence at 590 nm (red) in HEK293 cell free culture (AID 720683)
Summary of the method: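 Red-channel autofluorescence of compounds in culture medium (DMEM, 10% FBS), no cells, measured at 540/590 nm. Rose Bengal sodium is the reference fluorophore for equivalence.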

[5] = qHTS assay to test for compound auto fluorescence at 590 nm (red) in HepG2 cell free culture (AID 720684)
Summary of the method: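 No cells present: MEM + 10% FBS only. Compound pinned in, red label read (540/590 nm). Activity = fluorescence equivalent to Rose Bengal sodium.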

[6] = qHTS assay to test for compound auto fluorescence at 460 nm (blue) in HepG2 cell free culture (AID 720685)
Summary of the method: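 Cell-free plates of MEM plus 10% FBS received 23 nL compound or DMSO vehicle; blue-channel (405/460 nm) intensity scored against triamterene as reference fluorophore.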

[7] = qHTS assay to test for compound auto fluorescence at 535 nm (green) in HepG2 cell free culture (AID 720686)
[8] = qHTS assay to test for compound auto fluorescence at 460 nm (blue) in HepG2 cells (AID 720687)
Summary of the method: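 Blue-channel autofluorescence (Ex/Em 405/460 nm, triamterene-equivalent) was measured after 1 hr compound exposure at 37 C, 5% CO2. Cells were HepG2, plated overnight at 37 C in MEM plus 10% FBS.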

[9] = target: Glucocorticoid receptor (Homo sapiens) (UniProt P04150); assay: qHTS assay to identify small molecule agonists of the glucocorticoid receptor (GR) signaling pathway (AID 720691; active means well fitted activation curve with a large enough effect in the signal ratio in the repeat runs, not every such curve was filed as active; the % refers to the signal ratio)
Summary of the method: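 Cells: GR-bla HeLa, endogenous GR with stably integrated GRE-beta-lactamase reporter. Treatment 18 h, 37 C, compounds delivered in DMSO. Detection via LiveBLAzer B/G FRET substrate, 2 h RT, fluorescence intensity.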

[10] = target: Glucocorticoid receptor (Homo sapiens) (UniProt P04150); assay: qHTS assay to identify small molecule antagonists of the glucocorticoid receptor (GR) signaling pathway (AID 720692; active means well fitted inhibition curve with a large enough effect in the signal ratio in the repeat runs, not every such curve was filed as active; the % refers to the signal ratio; further: potency means the concentration at half of the fitted maximal effect)
Summary of the method: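 Quantitative HTS in antagonist format: HeLa cells expressing endogenous GR and a stably integrated GRE-bla reporter, stimulated with 5 nM dexamethasone (final) alongside test compounds for 18 h.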

[11] = qHTS assay to identify small molecule antagonists of the glucocorticoid receptor (GR) signaling pathway - cell viability counter screen (AID 720693); further: nearly all actives have a fitted effect of over 55% in size
[12] = qHTS assay to identify small molecule antagonists of the androgen receptor (AR) signaling pathway - cell viability counter screen (AID 743033; further: nearly all actives have a fitted effect of over 45% in size)
[13] = target: Androgen receptor (Homo sapiens) (UniProt P10275); assay: qHTS assay to identify small molecule antagonists of the androgen receptor (AR) signaling pathway (AID 743035; active means well fitted inhibition curve with a large enough effect in the signal ratio in the repeat runs, not every such curve was filed as active; the % refers to the signal ratio)
Summary of the method: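 Quantitative HTS of the Tox21 10K library used HEK293 AR-UAS-bla cells stimulated with R1881 alongside compound for 16 h at 37C, followed by beta-lactamase FRET detection (LiveBLAzer B/G, 2 h, RT).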

[14] = target: Androgen receptor (Homo sapiens) (UniProt P10275); assay: qHTS assay to identify small molecule agonists of the androgen receptor (AR) signaling pathway (AID 743036; active means well fitted activation curve with a large enough effect in the signal ratio in the repeat runs, with a control signal flat, not every such curve was filed as active; the % refers to the signal ratio)
Summary of the method: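 AR-bla HEK293 cells, 2,000/well; 4 h preincubation 37C/5% CO2; compound (DMSO) 16 h at 37C; LiveBLAzer B/G FRET substrate 2 h RT; fluorescence intensity read-out.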

[15] = target: Androgen receptor (Homo sapiens) (UniProt P10275); assay: qHTS assay to identify small molecule agonists of the androgen receptor (AR) signaling pathway using the MDA cell line (AID 743040; further: nearly all actives have a fitted effect of over 20% in size)
Summary of the method: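 Stable MMTV-luciferase reporter in MDA-kb2 cells; note the promoter carries GR as well as AR response elements. 16 h compound treatment, 37C, 0% CO2; ONE-Glo luminescence endpoint.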

[16] = qHTS assay to identify small molecule antagonists of the androgen receptor (AR) signaling pathway using the MDA cell line - cell viability counter screen (AID 743041; further: nearly all actives have a fitted effect of over 45% in size)
Summary of the method: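 Using the breast carcinoma line MDA-kb2 AR-luc, test chemicals were co-incubated with R1881 for 16 h; CellTiter-Fluor reagent, added at 15.5 h, provided a fluorescence measure of live cells.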

[17] = target: Androgen receptor (Homo sapiens) (UniProt P10275); assay: qHTS assay to identify small molecule antagonists of the androgen receptor (AR) signaling pathway using the MDA cell line (AID 743042; further: nearly all actives have a fitted effect of over 55% in size)
Summary of the method: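 Antagonist mode: compounds plus R1881 agonist added to MDA-kb2 AR-luc cells, incubated 16 h at 37C. Luciferase reporter luminescence quantified, with multiplexed CellTiter-Fluor readout for cell viability.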

[18] = qHTS assay for identifying genotoxic compounds that show differential cytotoxicity against isogenic chicken DT40 cell lines with known DNA damage response pathways - wild type cell line (AID 743012); further: nearly all actives have a fitted effect of over 60% in size; further: potency means the concentration at half of the fitted maximal effect
Summary of the method: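 Luminescent ATP viability signal (CellTiter-Glo, 30 min RT) recorded after wild type DT40 cells were incubated with compounds for 40 h at 37 C/5% CO2.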

[19] = qHTS assay for identifying genotoxic compounds that show differential cytotoxicity against isogenic chicken DT40 cell lines with known DNA damage response pathways - Rev3 mutant cell line (AID 743014); further: nearly all actives have a fitted effect of over 55% in size; further: potency means the concentration at half of the fitted maximal effect
[20] = qHTS assay for identifying genotoxic compounds that show differential cytotoxicity against isogenic chicken DT40 cell lines with known DNA damage response pathways - Rad54/Ku70 mutant cell line (AID 743015); further: nearly all actives have a fitted effect of over 60% in size; further: potency means the concentration at half of the fitted maximal effect
On the % scale 0 is the no-effect control and ±100 the full control effect.

Androgen receptor (Homo sapiens), sequence (P10275 whole entry, looked up): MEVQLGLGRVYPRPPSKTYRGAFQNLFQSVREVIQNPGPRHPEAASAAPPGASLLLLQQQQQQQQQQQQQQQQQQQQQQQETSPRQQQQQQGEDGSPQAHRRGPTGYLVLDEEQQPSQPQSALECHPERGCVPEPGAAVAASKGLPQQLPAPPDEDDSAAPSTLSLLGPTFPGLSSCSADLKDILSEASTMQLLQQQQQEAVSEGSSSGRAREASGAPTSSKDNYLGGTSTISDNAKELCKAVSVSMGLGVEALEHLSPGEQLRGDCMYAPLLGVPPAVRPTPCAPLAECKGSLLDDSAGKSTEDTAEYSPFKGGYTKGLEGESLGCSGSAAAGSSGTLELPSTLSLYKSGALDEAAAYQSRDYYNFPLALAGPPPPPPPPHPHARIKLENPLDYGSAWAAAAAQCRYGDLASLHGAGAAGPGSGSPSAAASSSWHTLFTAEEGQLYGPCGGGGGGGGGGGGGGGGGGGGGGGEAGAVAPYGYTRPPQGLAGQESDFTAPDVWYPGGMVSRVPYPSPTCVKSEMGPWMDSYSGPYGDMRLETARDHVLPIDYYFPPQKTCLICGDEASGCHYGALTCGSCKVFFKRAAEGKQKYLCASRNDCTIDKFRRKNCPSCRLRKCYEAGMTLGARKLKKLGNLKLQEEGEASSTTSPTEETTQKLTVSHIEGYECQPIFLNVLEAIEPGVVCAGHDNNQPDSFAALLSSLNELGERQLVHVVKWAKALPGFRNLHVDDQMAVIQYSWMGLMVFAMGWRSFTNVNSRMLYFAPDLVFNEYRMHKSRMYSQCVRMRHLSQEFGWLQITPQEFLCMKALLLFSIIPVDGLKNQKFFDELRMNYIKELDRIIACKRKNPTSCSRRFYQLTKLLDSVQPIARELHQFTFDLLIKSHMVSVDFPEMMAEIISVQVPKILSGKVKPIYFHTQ
Glucocorticoid receptor (Homo sapiens), sequence (P04150 whole entry, looked up): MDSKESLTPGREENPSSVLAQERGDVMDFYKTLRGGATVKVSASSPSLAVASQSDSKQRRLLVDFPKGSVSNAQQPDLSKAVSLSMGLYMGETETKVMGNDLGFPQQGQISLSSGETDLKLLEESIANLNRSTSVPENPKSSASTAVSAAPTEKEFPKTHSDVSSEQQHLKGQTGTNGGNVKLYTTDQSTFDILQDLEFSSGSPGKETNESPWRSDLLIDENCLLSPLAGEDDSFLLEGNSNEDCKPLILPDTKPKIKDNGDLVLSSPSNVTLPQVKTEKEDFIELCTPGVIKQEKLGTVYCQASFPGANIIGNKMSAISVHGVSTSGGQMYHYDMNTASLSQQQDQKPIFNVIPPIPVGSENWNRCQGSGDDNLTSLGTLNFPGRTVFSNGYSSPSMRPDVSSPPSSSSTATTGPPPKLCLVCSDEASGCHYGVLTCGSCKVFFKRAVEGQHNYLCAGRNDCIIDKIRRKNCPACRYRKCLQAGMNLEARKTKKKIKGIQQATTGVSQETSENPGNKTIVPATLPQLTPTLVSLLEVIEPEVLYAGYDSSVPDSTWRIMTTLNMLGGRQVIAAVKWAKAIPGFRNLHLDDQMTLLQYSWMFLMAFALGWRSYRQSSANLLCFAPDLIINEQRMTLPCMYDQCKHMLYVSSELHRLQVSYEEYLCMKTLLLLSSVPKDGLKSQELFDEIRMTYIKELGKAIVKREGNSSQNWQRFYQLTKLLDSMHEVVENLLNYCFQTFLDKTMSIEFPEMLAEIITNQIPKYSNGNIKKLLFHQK

Cc1nc(C)c(C)nc1C
inactive: outcome [1] | Potency [2] | outcome [3] | outcome [4] | outcome [5] | outcome [6] | outcome [7] | outcome [8] | Potency [9] | Potency [10] | Potency [11] | Potency [12] | Potency [13] | outcome [14] | outcome [15] | Potency [16] | Potency [17]

C1CCN(CN2CCCCC2)CC1
inactive: outcome [1] | Potency [2] | outcome [3] | outcome [4] | outcome [5] | outcome [6] | outcome [7] | outcome [8] | Potency [9] | Potency [18] | Potency [19] | Potency [20] | Potency [12] | Potency [16]

CC(C)C/C=C(\C=O)c1ccccc1
inactive: outcome [1] | Potency [2] | outcome [3] | outcome [4] | outcome [5] | outcome [6] | outcome [7] | outcome [8] | Potency [9] | Potency [11] | Potency [18] | Potency [12] | Potency [16]

Cc1cc(SC2=C(O)C[C@@](CCc3ccc(N)cc3)(C(C)C)OC2=O)c(C(C)(C)C)cc1CO
active: Potency [10] 54.9 µM
inactive: outcome [1] | Potency [2] | outcome [3] | outcome [4] | outcome [5] | outcome [6] | outcome [7] | outcome [8] | Potency [18] | Potency [19] | Potency [20] | Potency [12] | Potency [13] | outcome [15] | Potency [16] | Potency [17]

CC(C)(C(=O)O)c1ccc(C(O)CCCN2CCC(C(O)(c3ccccc3)c3ccccc3)CC2)cc1 (centres undefined)
inactive: outcome [1] | Potency [2] | outcome [3] | outcome [4] | outcome [5] | outcome [6] | outcome [7] | outcome [8] | Potency [9] | Potency [10] | Potency [11] | Potency [12] | Potency [16]

O=C1c2ccccc2C(=O)C1c1ccc2ccccc2n1
active: Potency [20] 1.91 µM
inactive: outcome [1] | Potency [2] | outcome [3] | outcome [4] | outcome [5] | outcome [6] | outcome [7] | outcome [8] | Potency [9] | Potency [10] | Potency [11] | Potency [12] | Potency [16]

CCCCCCCCCC(C)C=O (centres undefined)
inactive: outcome [1] | Potency [2] | outcome [3] | outcome [4] | outcome [5] | outcome [6] | outcome [7] | outcome [8] | Potency [9] | Potency [11] | Potency [18] | Potency [20] | Potency [12] | Potency [16]

COC(=O)/C=C/C(C)=C\C=C\C(C)=C\C=C\C=C(C)\C=C\C=C(C)\C=C\C(=O)O
inactive: outcome [1] | Potency [2] | outcome [3] | outcome [4] | outcome [5] | outcome [6] | outcome [7] | outcome [8] | Potency [9] | Potency [12] | Potency [13] | outcome [14] | outcome [15] | Potency [17]

CCCCCCCCCCCCCCCCN
inactive: outcome [1] | Potency [2] | outcome [3] | outcome [4] | outcome [5] | outcome [6] | outcome [7] | outcome [8] | Potency [9] | Potency [11] | Potency [18] | Potency [19] | Potency [20] | Potency [12] | Potency [16]

Cc1c(Nc2ncccc2C(=O)O)cccc1C(F)(F)F
inactive: fluorescence, % of fluorescein [1] 0.0171% [at 18.6 µM] | fluorescence, % of fluorescent control [2] -0.115% [at 18.6 µM] | activity change [3] 0.0935% [at 18.6 µM] | fluorescence, % of fluorescent control [4] -0.29% [at 18.6 µM] | fluorescence, % of Rose Bengal [5] 0.0144% [at 18.6 µM] | fluorescence, % of fluorescent control [6] 0.0612% [at 18.6 µM] | fluorescence, % of fluorescein control [7] -0.0657% [at 18.6 µM] | fluorescence, % of fluorescent control [8] 0.0693% [at 18.6 µM] | Potency [11] | Potency [19] | Potency [12] | Potency [16]
active: Potency [18] 12.7 µM | Potency [20] 11.4 µM

Oc1ccc(CCNCCCCCCNCCc2ccccc2)cc1O
active: Potency [18] 13.3 µM | Potency [19] 29.8 µM | Potency [20] 26.6 µM
inactive: outcome [1] | Potency [2] | outcome [3] | outcome [4] | outcome [5] | outcome [6] | outcome [7] | outcome [8] | Potency [11] | Potency [12] | Potency [16]

Cc1cc(N)n(-c2ccccc2)n1
inactive: outcome [1] | Potency [2] | outcome [3] | outcome [4] | outcome [5] | outcome [6] | outcome [7] | outcome [8] | Potency [11] | Potency [18] | Potency [20] | Potency [12]

CCOc1ccccc1O
inactive: outcome [1] | Potency [2] | outcome [3] | outcome [4] | outcome [5] | outcome [6] | outcome [7] | outcome [8] | Potency [11] | Potency [18] | Potency [19] | Potency [20] | Potency [12]

C=CC(O)CCCCC (centres undefined)
inactive: outcome [1] | Potency [2] | outcome [3] | outcome [4] | outcome [5] | outcome [6] | outcome [7] | outcome [8] | Potency [11] | Potency [19] | Potency [20] | Potency [12] | Potency [16]

CC(C)=CCCC(C)C=O (centres undefined)
inactive: outcome [1] | Potency [2] | outcome [3] | outcome [4] | outcome [5] | outcome [6] | outcome [7] | outcome [8] | Potency [11] | Potency [12] | Potency [16]
active: Potency [20] 61.1 µM

CCOCCn1c(N2CCCN(C)CC2)nc2ccccc21
inactive: outcome [1] | Potency [2] | outcome [3] | outcome [4] | outcome [5] | outcome [6] | outcome [7] | outcome [8] | Potency [11] | Potency [18] | Potency [19] | Potency [20] | Potency [12] | Potency [13] | outcome [15] | Potency [16] | Potency [17]

Cc1cc(C)c(C)c(O)c1
inactive: outcome [1] | Potency [2] | outcome [3] | outcome [4] | outcome [5] | outcome [6] | outcome [7] | outcome [8] | Potency [11] | Potency [18] | Potency [20] | Potency [12] | Potency [16]

— PubChem BioAssay (Tox21)
